Assay results: PubChem BioAssay (NCATS)
Inconclusive results are not listed. A call without a number means that no potency is given here. Active and inactive are the calls of the source. Calls come from the whole dose curve; as a rule, active = well fitted curve in the direction sought with a large enough effect; inconclusive = small, poorly fitted or top-dose-only effect, or another doubt; inactive = no such curve, though single readings can be large; an effect the other way counts as inactive or inconclusive.

What was measured:
[1] = target: Aldehyde dehydrogenase, mitochondrial (Homo sapiens) (UniProt P05091); assay: qHTS for Inhibitors of the Aldehyde Dehydrogenase Family (ALDH2) Primary screen (AID 2061308); note: nearly all actives have a fitted effect of over 55% in size
[2] = target: Retinaldehyde dehydrogenase 3 (Homo sapiens) (UniProt P47895); assay: qHTS for Inhibitors of the Aldehyde Dehydrogenase Family (ALDH1A3) Primary screen (AID 2061315)

Structure (SMILES): Cc1ccc(C)c(-c2cc(C(F)(F)F)nn2-c2ccc(S(N)(=O)=O)cc2)c1
- Potency [1]: inactive
- Potency [2]: inactive

Structure (SMILES): CCS(=O)(=O)N1CCC(C(=O)Nc2ccc(S(=O)(=O)Nc3nccs3)cc2)CC1
- Potency [1]: inactive
- Potency [2]: inactive

Structure (SMILES): O=C1CCCC2=C1C(c1ccncc1)N=C(Nc1nc3ccccc3o1)N2 (configuration not stated)
- Potency [1]: inactive
- Potency [2]: inactive

Structure (SMILES): COC(=O)c1ccccc1NC(=O)c1ccc(F)cc1
- Potency [1]: inactive
- Potency [2]: inactive

Structure (SMILES): O=C(OCc1ccccc1)N1CCN(C(=O)[C@H](Cc2ccc(O[S+](=O)([O-])c3cccc4cnccc34)cc2)N[S+](=O)([O-])c2cccc3cnccc23)CC1
- Potency [1]: inactive
- Potency [2]: inactive

Structure (SMILES): Cc1ccc(S(=O)(=O)Nc2ccc(F)cc2C(=O)Nc2nc(-c3ccccc3)cs2)cc1
- Potency [1]: inactive
- Potency [2]: inactive

Structure (SMILES): CCCCNc1nc(C)nc2c1nc(C)n2CCC
- Potency [1]: inactive
- Potency [2]: inactive

Structure (SMILES): O=S(=O)(c1ccccc1)N1CCN(S(=O)(=O)c2ccc3c(c2)OCCO3)CC1
- Potency [1]: inactive
- Potency [2]: inactive

Structure (SMILES): COc1ccc(OC)c(C2=Nn3c(nnc3-c3ccccc3O)SC2)c1
- Potency [1]: inactive
- Potency [2]: inactive

Structure (SMILES): O=C(CCCCSc1nnc(-c2cccc3ccccc23)o1)Oc1ccc(F)cc1
- Potency [1]: inactive
- Potency [2]: inactive

Structure (SMILES): O=S(=O)(c1ccc2c(c1)OCCO2)N1CCN(S(=O)(=O)c2c(F)cccc2F)CC1
- Potency [1]: inactive
- Potency [2]: inactive

Structure (SMILES): CC(C)Cc1ccc(-c2ccc(=O)n(CC(=O)NCCc3ccccc3)n2)cc1
- Potency [1]: inactive
- Potency [2]: inactive

Structure (SMILES): COc1ccc(OC)c(-c2nnc3n2N=C(c2ccccc2OC)CS3)c1
- Potency [1]: inactive
- Potency [2]: inactive

Structure (SMILES): Cc1cc(C)n2ncc(C(=O)Nc3ccc(S(C)(=O)=O)cc3)c2n1
- Potency [1]: inactive
- Potency [2]: inactive

Structure (SMILES): Cc1ccccc1NS(=O)(=O)c1ccc2c(c1)CCC(=O)N2
- Potency [1]: inactive
- Potency [2]: inactive

Structure (SMILES): Cc1cn2c(-c3cn[nH]c3)cnc2c(Nc2ccc(C(=O)N3CCNCC3)cc2F)n1
- Potency [1]: inactive
- Potency [2]: inactive

Structure (SMILES): Cc1ccc(-c2csc(NC(=O)c3ccccc3NS(=O)(=O)c3ccc(C)cc3)n2)cc1
- Potency [1]: inactive
- Potency [2]: inactive

Structure (SMILES): CCOC(=O)c1ccc(-c2ccc3ncnc(N(C)Cc4sccc4C)c3c2)o1
- Potency [1]: inactive
- Potency [2]: inactive

Structure (SMILES): Cc1nc(CNc2ncnc3ccc(-c4ccc(CO)o4)cc23)cs1
- Potency [1]: inactive
- Potency [2]: inactive

Structure (SMILES): Cc1ccc(OCCn2c(CCNC(=O)c3ccccc3C)nc3ccccc32)cc1
- Potency [1]: inactive
- Potency [2]: inactive

Structure (SMILES): COC(=O)c1cccc(-c2noc(-c3ccccc3F)n2)c1
- Potency [1]: inactive
- Potency [2]: inactive

Structure (SMILES): CC(C)Nc1cccc(S(=O)(=O)N2CCCN(S(=O)(=O)c3ccc4c(c3)OCCO4)CC2)c1
- Potency [1]: inactive
- Potency [2]: inactive

Structure (SMILES): CCN(CC)CCCn1c(-c2ccccc2)nc2c(N3CCOCC3)nc(C)nc21
- Potency [1]: inactive
- Potency [2]: inactive

Structure (SMILES): Cc1ccc(C)c(OC2=NS(=O)(=O)c3ccccc32)c1
- Potency [1]: inactive
- Potency [2]: inactive

Structure (SMILES): CCCCNC(=S)NCCCc1cnc[nH]1
- Potency [1]: inactive
- Potency [2]: inactive

Structure (SMILES): COc1cc(NC(=O)c2cnn3c(C)cc(C)nc23)cc(OC)c1OC
- Potency [1]: inactive
- Potency [2]: inactive

Structure (SMILES): COc1cccc(CNc2ncnc3ccc(-c4c(C)noc4C)cc23)c1
- Potency [1]: inactive
- Potency [2]: inactive

Structure (SMILES): O=S(=O)(NCCCCNS(=O)(=O)c1c(F)cccc1F)c1ccc2c(c1)OCCO2
- Potency [1]: inactive
- Potency [2]: inactive

Structure (SMILES): O=[S+]([O-])(Nc1cnc2ccccc2c1)c1ccc(NCc2ccc(Cl)cc2O)cc1
- Potency [1]: inactive
- Potency [2]: inactive

Structure (SMILES): COc1cc(O)c(C(CC(=O)N2CCOCC2)c2ccc(OC)c(OC)c2)c(OC)c1 (configuration not stated)
- Potency [1]: inactive
- Potency [2]: inactive

Structure (SMILES): Cn1nnnc1Sc1ncnc2scc(-c3ccc4ccccc4c3)c12
- Potency [1]: inactive
- Potency [2]: inactive
